PKA kinase inh: inhibitors of human protein kinase A. inhibition, % at 6 µM. PKA Kemptide phosphorylation, Kinase-Glo ATP luminescence. P17612. 65,000 tested, 0.1% active;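 active = inhibition above the screen-wide mean inhibition plus 3 SD, cut at about 21% in these data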
DAT uptake mod: modulates human dopamine transporter uptake under cocaine; Q01959; LLC-PK1 hDAT cells, [14C]-dopamine uptake with cocaine IC80; actives deviate in either direction; B-score at 10 µM; 110,000 tested, 1.3% active; AID 449768;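 active = Z score or B-score, a plate-position-corrected score, falls beyond the plate's 99.7% confidence bounds, in either direction; inactive = both scores lie inside the 99.7% bounds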;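 note: scored against the spread of the other compound wells on the same plate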
D1 mod: allosteric modulators of human D1 dopamine receptor; 58,000 tested, 5.9% active; AID 641; P21728; HEK293 D1, CRE-luciferase, dopamine EC30 potentiation; actives deviate in either direction; B-score at 10 µM;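 active = luminescence count or its row- and column-corrected plate score outside the 99.7% band of the plate's sample wells, on either side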
ROCK2 inh: ROCK2 (human) kinase inhibition; purified ROCK2, Kinase-Glo ATP depletion luminescence; AID 604; O75116; 60,000 tested, 0.35% active; inhibition, % at 6 µM;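 active = inhibition above the screen-wide mean inhibition plus 3 SD, cut at about 18% in these data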;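 note: plate controls were DMSO wells for no effect and Y-27632 control wells after no-enzyme background subtraction for full effect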
The depositor's hits bear a star. This excerpt belongs to a sample that is enriched for hits.

How did c1ccc(CN2CCN(CCCNc3ccc4nnc(-c5ccccc5)n4n3)CC2)cc1 do in these assays?
PKA kinase inh: 1; DAT uptake mod: 0.58; D1 mod: -5.6*; ROCK2 inh: 3

Results for Cc1ccccc1OCC(O)Cn1c(=N)n(CCN2CCOCC2)c2ccccc21 (stereo not given) ?
PKA kinase inh: -2; DAT uptake mod: 0.48; D1 mod: -4.9*

How did CCc1nnc(NC(=O)c2cc(S(=O)(=O)N(CC)CC)ccc2Cl)s1 do in these assays?
DAT uptake mod: -0.9

Results for O=C(Nc1ccc(Cl)c(Cl)c1)N1CCSC1c1ccco1 (stereo not given) ?
PKA kinase inh: 9; DAT uptake mod: -2.1*; D1 mod: -1.3; ROCK2 inh: 6

Results for OC(CN1CCN(c2ccccc2)CC1)c1ccc2c(c1)CCN2 (stereo not given) ?
PKA kinase inh: 8; DAT uptake mod: 0.026; D1 mod: -3*; ROCK2 inh: 1

What do the screens show for `COc1ccc(/C(N)=N/OC(=O)CSc2ccccc2)cc1OC`?
DAT uptake mod: -0.34

Results for O=C(C[n+]1cc2ccccc2c2ccccc21)c1ccccc1 ?
DAT uptake mod: -0.26

Results for Cc1c(C(=O)NC2CCCc3ccccc32)oc2ccc(S(=O)(=O)N3CCCC3)cc12 (stereo not given) ?
DAT uptake mod: 0.016

What do the screens show for `COC(=O)[C@@]1(Cc2ccc(OC)cc2)[C@H]2c3cc(C(=O)N4CCCC4)n(Cc4ccc(C)o4)c3C[C@H]2CN1C(=O)c1ccccc1`?
DAT uptake mod: 0.27

How did CN(CC(=O)NCc1cccs1)S(=O)(=O)c1cccc2nsnc12 do in these assays?
PKA kinase inh: 0; DAT uptake mod: -9.1*; D1 mod: -0.82; ROCK2 inh: 4

How did CCN(CC)S(=O)(=O)c1ccc(N=Nc2c(C)[nH]n(C(N)=S)c2=O)cc1 do in these assays?
DAT uptake mod: -3*

Results for O=C(Nc1ccc(N2CCCC2)cc1)c1cccc(F)c1 ?
PKA kinase inh: 4; DAT uptake mod: 0.52; D1 mod: -4.9*; ROCK2 inh: -3

How did CC(=O)Nc1ccc(OCC(O)CN2CCN(c3cccc(Cl)c3)CC2)cc1 (stereo not given) do in these assays?
PKA kinase inh: 8; DAT uptake mod: 0.86; D1 mod: -3.1*; ROCK2 inh: 0

What do the screens show for `N#C/C(=C/c1ccc(OCc2ccccc2)cc1)C(=O)NC1CCCCC1`?
DAT uptake mod: 0.34

What do the screens show for `O=C(CNS(=O)(=O)c1cccs1)N1CCN(c2ccccn2)CC1`?
PKA kinase inh: 6; DAT uptake mod: -1.3; D1 mod: -0.83; ROCK2 inh: -1

How did Oc1cccc2cc3cccc(O)c3c(O)c12 do in these assays?
DAT uptake mod: -0.34

What do the screens show for `CC(=O)O[C@H]1C[C@@H]2CC[C@@H]3[C@H](CC[C@@]4(C)[C@H]3C[C@H]([N+]3(C)CCCCC3)[C@@H]4OC(C)=O)[C@@]2(C)C[C@@H]1[N+]1(C)CCCCC1`?
PKA kinase inh: 0; D1 mod: 17*; ROCK2 inh: 8

What do the screens show for `CCCCC(=O)Nc1ccc(Br)cn1`?
DAT uptake mod: 0.33

What do the screens show for `CCCn1c(=O)c2ccccc2n2c(SCC(=O)c3cc(C)n(CCOC)c3C)nnc12`?
PKA kinase inh: 1; D1 mod: 2.2*; ROCK2 inh: 1

What do the screens show for `CCOC(=O)c1cc2cc(OC)ccc2nc1C`?
DAT uptake mod: 0.41

How did CCOC(=O)c1cnn2c(C)cc(-c3ccccc3)nc12 do in these assays?
PKA kinase inh: 0; DAT uptake mod: -1.2; D1 mod: -0.032; ROCK2 inh: -3

How did Cc1cccc(-c2cc3nc(C)cc(NCCCN(C)C)n3n2)c1 do in these assays?
PKA kinase inh: 1; DAT uptake mod: 1.9; D1 mod: -2.1; ROCK2 inh: 2

How did CCN(CC)S(=O)(=O)c1csc(C(=O)NCc2ccccc2)c1 do in these assays?
PKA kinase inh: 5; DAT uptake mod: 2.6*

How did Cc1c(S(=O)(=O)Nc2ccc3c(c2)OCCO3)c(=O)n(C)c(=O)n1C do in these assays?
PKA kinase inh: -8; DAT uptake mod: 0.17; D1 mod: 0.97; ROCK2 inh: 0

How did Clc1ccc2nc(N3CCCCC3)[nH]c2c1 do in these assays?
PKA kinase inh: 0; DAT uptake mod: 1.7; D1 mod: -5*; ROCK2 inh: 2

What do the screens show for `Cc1ccc(-n2c(SCc3ccc(C#N)cc3)nnc2-c2ccccn2)cc1`?
PKA kinase inh: 8; DAT uptake mod: -7.7*; D1 mod: -4*; ROCK2 inh: 2

Results for Cc1ccc(CN2CC34C=CC(O3)C(C(=O)NCc3ccc5c(c3)OCO5)C4C2=O)cc1 (stereo not given) ?
PKA kinase inh: 1; DAT uptake mod: -8.1*

How did CC(O)(CS(=O)(=O)Cc1ccccc1)C(=O)Nc1cccc(C(F)(F)F)c1 (stereo not given) do in these assays?
DAT uptake mod: -2.8*
